GLS inh = qHTS for Inhibitors of Glutaminase (GLS). Glutaminase kidney isoform, mitochondrial (Homo sapiens), O94925. GLS enzymatic activity, qHTS titration. Potency, µM (top dose mostly 45.5 µM), inactives show at the highest dose activity change, negative = inhibition, most hits filed as inhibitors. actives 0.21% (n = 410,000). AID 624170, 2012; also: % is scaled to controls: 0 for no effect and ±100 for the full control effect
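Glutamate formation by hKGA was monitored fluorometrically using coupled glutamate oxidase, HRP and Amplex Red. Substrate was added as 1 mM L-glutamine solution; incubation was 30 min at RT after an initial read.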
G9a block = qHTS Assay for Inhibitors of Histone Lysine Methyltransferase G9a. Histone-lysine N-methyltransferase EHMT2 (Homo sapiens), Q96KQ7. G9a H3K9 monomethylation, AlphaScreen, 2 h. Potency, µM (doses to about 102 µM), for the others: top-dose activity, negative = inhibition, actives largely listed as inhibitors. actives 8.8% (n = 350,000). AID 504332, 2011; also: % is scaled to controls: 0 for no effect and ±100 for the full control effect; nearly all actives have a fitted effect of over 75% in size
Target sequence (Q96KQ7 913-1193 limits assumed): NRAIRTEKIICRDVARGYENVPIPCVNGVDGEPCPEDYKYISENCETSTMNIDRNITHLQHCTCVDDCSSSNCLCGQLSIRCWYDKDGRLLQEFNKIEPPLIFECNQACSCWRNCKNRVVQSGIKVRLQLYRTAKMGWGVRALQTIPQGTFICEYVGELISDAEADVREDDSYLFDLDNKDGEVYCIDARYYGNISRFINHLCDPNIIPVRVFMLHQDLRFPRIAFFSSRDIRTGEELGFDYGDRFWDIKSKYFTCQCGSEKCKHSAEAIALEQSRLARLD
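G9a (20 nM) preincubated 15 min RT with compounds, then 500 nM biotinylated H3K9 peptide and 20 uM SAM added; 2 h RT reaction. Monomethyl-H3K9 product detected by AlphaScreen with anti-H3K9me1 antibody, streptavidin donor and anti-rabbit IgG acceptor beads.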
JMJD2A Tudor = qHTS Assay for Inhibitors of JMJD2A-Tudor Domain; AID 504339, 2011; Potency, µM (series often up to 114 µM), inactives show top-dose activity change, negative = inhibition, actives largely listed as inhibitors; Lysine-specific demethylase 4A (Homo sapiens), O75164; actives 4.4% (n = 390,000); AlphaScreen JMJD2A-Tudor / H3K4me3 peptide binding; also: % is scaled to controls: 0 for no effect and ±100 for the full control effect; nearly all actives have a fitted effect of over 50% in size
HP1b chromo inh = HTS for Inhibitors of HP1-beta Chromodomain Interactions with Methylated Histone Tails; Chromobox protein homolog 1 (Homo sapiens), P83916; AlphaScreen HP1-beta / biotin-H3K9me3 peptide binding; Potency, µM (series often up to 114 µM), for inactives: at the top dose activity change, negative = inhibition, most hits filed as inhibitors; actives 0.56% (n = 390,000); also: nearly all actives have a fitted effect of over 70% in size
Target sequence (P83916 whole entry, looked up): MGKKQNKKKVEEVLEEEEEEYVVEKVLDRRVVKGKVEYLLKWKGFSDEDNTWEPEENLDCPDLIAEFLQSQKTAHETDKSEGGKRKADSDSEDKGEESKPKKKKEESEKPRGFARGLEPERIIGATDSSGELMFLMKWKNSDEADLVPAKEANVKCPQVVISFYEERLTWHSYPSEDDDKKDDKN
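HP1-beta protein (50 nM final) preincubated 30 min at room temperature with biotinylated H3(1-18)K9me3 peptide (50 nM) in PBS pH 7.4, 0.01% Tween-20, then compound added for 30 min. AlphaScreen streptavidin donor/nickel chelate acceptor beads (10 ug/mL final), 30 min dark, luminescence read.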
BAZ2B block = qHTS Assay for Inhibitors of BAZ2B. AID 504333, 2011. actives 4.4% (n = 360,000). Potency, µM (highest dose often 114 µM), for inactives: at the top dose activity change, negative = inhibition, usual class: inhibitors. AlphaScreen BAZ2B-H3K14Ac peptide displacement; also: % is scaled to controls: 0 for no effect and ±100 for the full control effect; nearly all actives have a fitted effect of over 60% in size
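Compounds, titrated to a top concentration of 110 uM, were incubated 30 min at room temperature with preformed BAZ2B/acetyl-K14 H3 peptide complex (50 nM each). Proximity signal was measured by AlphaScreen after 20 min with beads.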
An asterisk follows results filed as active; ? = inconclusive; / = no result given; ! = not active in a repeat; [ ] = dose if it differs, or a comment. Hits are enriched below; roughly 10% of the tested compounds scored in any of these assays. Calls follow the shape of the dose curve; as a rule, active = well fitted curve in the direction sought with a large enough effect; inconclusive = small, poorly fitted or top-dose-only effect, or another doubt; inactive = no such curve, though single readings can be large; an effect the other way counts as inactive or inconclusive. Potency is read from the fitted curve at half-maximal effect.

SMILES	GLS inh	G9a block	JMJD2A Tudor	HP1b chromo inh	BAZ2B block
CCOC(=O)c1ccc(NC(=O)CSc2nc(C)cc(=O)[nH]2)cc1	?	?	45µM*	?	50µM*
CCN1CCN(c2ccc(NC(=O)c3ccc(Br)o3)cc2)CC1	12%	-2%	-11%	23%	-20%
COC(=O)c1cc2c(cc1N)OCCO2	23%	56µM*	-22%	21%	?
COc1ccc(/C=C2\Sc3ccc(C(=O)NC4CC4)cc3N(C)C2=O)cc1OC	-8%	-11%	-34%	38%	?
CN(C)c1ccc(/C=N/NC(=O)C(O)(c2ccccc2)c2ccccc2)o1	6%	7.9µM*	?	0%	-26%
Cc1cccc(C)c1Nc1nnc(SCC(=O)c2ccc(Br)s2)s1	16%	-15%[59 µM]	?	?	-8%
CCOC(=O)c1[nH]c2ccccc2c1NC(=O)NC(C)C	?	1%[12.7 µM]	-7%	11%	2%
c1ccc(C(Cc2nc(-c3ccncc3)no2)c2ccccc2)cc1	1%	9%[12.7 µM]	20%	80%	24%
COc1ccc(Oc2coc3cc(O)ccc3c2=O)cc1	5%	10%	-7%	37%	-19%
O=[N+]([O-])c1ccc(NN=C(Oc2ccccc2)c2ccc([N+](=O)[O-])cc2)cc1	2%	/	/	/	/
O=C(N/N=C/c1cc(Cl)cc([N+](=O)[O-])c1O)C1CC1	1%	?	-30%	3%	-31%
NC(N)=NS(=O)(=O)c1ccc(NC(=S)NC(=O)c2ccccc2)cc1	14%	/	-3%	16%	-13%
Cc1cc(Oc2ccc(=O)n(C)n2)nc(Oc2ccc(=O)[nH]n2)n1	6%	-1%	-9%	43%	-2%
Cc1ccc(NC(=O)CCc2nnc3ccc(NCc4ccco4)nn23)cc1F	-1%	-27%	-32%	0%	?
CCCC(=O)N(Cc1cc(=O)[nH]c2ccccc12)c1ccccc1OC	1%	45µM*	-15%	20%	-14%
CCn1c(=O)c(C(=O)NCCc2ccccc2)c(O)c2ccccc21	3%	140%[59 µM]	70%	194%	80%
Cc1ccc(C(=O)CSc2nc(N)cc(=O)[nH]2)cc1C	5%	19%	-24%	24%	2%
CCOc1ccc(C(=O)Nc2ccc(C(F)(F)F)n(C)c2=O)cc1	-4%	17%	-19%	56%	3%
Cc1cc(C2=NNC(=NCCc3ccccc3)SC2)c(C)n1CC1CCCO1 (stereo not given)	-8%	35µM*	50µM*	?	-37%
COc1cccc(N(CC(=O)N2CCN(c3ccccc3OC)CC2)S(C)(=O)=O)c1	0%	79µM*	-7%	17%	4%
CCCOc1cc(C)nc(-c2ccccc2O)n1	6%	278%	159%	229%	136%
Cn1cc(Br)c(C(=O)Nc2c(F)c(F)c(F)c(F)c2F)n1	5%	21%[59 µM]	-12%	20%	9%
CCOC(=O)/C=C(\C)Sc1cc(=O)oc2ccccc12	2%	14%[59 µM]	-8%[57.1 µM]	107%	27%
NS(=O)(=O)c1ccc(NC(=S)NNC(=O)c2ccc(Br)o2)cc1	79%	8.9µM*	-8%	22%	-11%
O=C(N/N=C/c1ccc(Br)cc1)c1cc[n+]([O-])cc1	-10%	5%	-4%	35%	-2%
SMILES	GLS inh	G9a block	JMJD2A Tudor	HP1b chromo inh	BAZ2B block
O=C(CSc1nc2ccccc2c(=O)[nH]1)c1ccc(O)c(O)c1	-15%	5%[12.7 µM]	56µM*	-58%	-8%
Cc1oc2c(C)c(O)ccc2c(=O)c1-c1cnn(-c2ccccc2)c1	-6%	5%[12.7 µM]	4%	33%	-3%
COc1ccc(CC(=O)OCC(=O)NC(=O)NC(C)C)cc1	0%	-10%	5%	34%	9%
CCN1CCN(C(=O)CS(=O)Cc2nc(-c3ccc(OC)cc3)oc2C)CC1 (stereo not given)	-8%	71µM*	-5%	/	-5%
O=C1S/C(=C\C=C\c2ccco2)C(=O)N1c1ccccc1	-14%	40µM*	10µM*	?	40µM*
COc1cccc(C2c3c(ncn(-c4ccccc4C#N)c3=N)Oc3ccc4ccccc4c32)c1 (stereo not given)	/	/	56µM*	/	/
Cc1cc(NC(=O)CCC(=O)N(CC(=O)NC2CCCC2)Cc2ccc(F)cc2)no1	-6%	23%[12.7 µM]	23%	20%	-6%
CCOCc1cc(CN2CCN(c3cccc(C(F)(F)F)c3)CC2)c(O)c2ncccc12	11%	-16%[59 µM]	56µM*	21%	28µM*
COc1cccc(C2C(C(=O)c3ccc(C)o3)=C(O)C(=O)N2c2cc(C)on2)c1 (stereo not given)	6%	45µM*	-12%	12%	?
Cc1ccc(/C=N/N2CCN(c3ccccc3)CC2)cc1	0%	-13%	-3%	22%	14%
COC(=O)CN1C(=O)N/C(=C/c2ccc(C)o2)C1=O	11%	25µM*	-29%	-16%	2%
CC1CCN(c2ccc(C(=O)O)cc2N)CC1	16%	79µM*	-25%	6%	50µM*
C=CCN1C(=O)/C(=C\c2cccs2)C(C(=O)OC)=C1C	-2%	50µM*	?	?	40µM*
Nc1cc2c(cc1C(=O)c1ccc(Cl)cc1)OCCO2	13%	45µM*	50µM*	-56%	35µM*
Cc1ccc(N2C(=O)NC3(CCCCC3)C2=O)cc1	-5%	21%	2%	29%	1%
COc1c(C)cc(S(=O)(=O)NCCc2c(C)[nH]c3ccccc23)c(C)c1C	4%	?	?	-19%	40µM*
CCCCNc1c(-c2ccc(OC)c(SC(C)CC)c2)nc2cc(C)ccn12 (stereo not given)	25%	/	?	1%	/
COc1ccc(/C=N/Nc2ccc(C(=O)O)cc2)cc1Br	0%	35µM*	-26%	12%	?
Clc1ccccc1CN1CCSCC1	1%	-3%[0.501 µM]	25µM*	?	?
Cc1csc(SC(C)C(=O)NCC2CCCO2)n1 (stereo not given)	-4%	40µM*	-3%	33%	-3%
Cc1csc(Nc2ccccc2)n1	-18%	?	-19%	-10%	?
COc1ccccc1C(C)NCC(=O)NC(=O)NCc1ccco1 (stereo not given)	-7%	-7%[59 µM]	?	-8%	50µM*
Cc1nc2ccc(S(=O)(=O)CCC(=O)Nc3ccc(F)cc3C)cc2s1	2%	4.5µM*	71µM*	-11%	-3%
C/C(=N\NC(=O)c1ccc(N(C)C)cc1)c1cccnc1	10%	25µM*	-18%	39%	?
CNc1ccccc1C(=O)OC	0%	-13%[59 µM]	-20%	47%	9%
O=[N+]([O-])c1cccc(-c2ccc(C(=S)N3CCOCC3)o2)c1	1%	/	45µM*	?	28µM*
COc1ccccc1C(=O)Nc1ccc(N2CCN(S(C)(=O)=O)CC2)cc1	31%	?	-9%	44%	4%

Bioassay records as filed in PubChem.
